Screening results: PubChem, several laboratories
Shown are actives, neighbours in structure and some others; about 4.2% of the full set was active somewhere.
Wnt bcat act: Wnt/beta-catenin pathway activation; actives 1.2% (n = 300,000); Wnt/beta-catenin reporter cell assay, activator, plate reader; activation, % at 9.35 µM; AID 743398; in the data active means activation above about 30%, passing the limit was not always enough
AHR activator: activators of human aryl hydrocarbon receptor; P35869; AHR-responsive luciferase reporter cells, luminescence; activation, % at 5 µM; actives 2.5% (n = 320,000); in the data active means activation above about 47%
Target sequence (P35869 whole entry, looked up): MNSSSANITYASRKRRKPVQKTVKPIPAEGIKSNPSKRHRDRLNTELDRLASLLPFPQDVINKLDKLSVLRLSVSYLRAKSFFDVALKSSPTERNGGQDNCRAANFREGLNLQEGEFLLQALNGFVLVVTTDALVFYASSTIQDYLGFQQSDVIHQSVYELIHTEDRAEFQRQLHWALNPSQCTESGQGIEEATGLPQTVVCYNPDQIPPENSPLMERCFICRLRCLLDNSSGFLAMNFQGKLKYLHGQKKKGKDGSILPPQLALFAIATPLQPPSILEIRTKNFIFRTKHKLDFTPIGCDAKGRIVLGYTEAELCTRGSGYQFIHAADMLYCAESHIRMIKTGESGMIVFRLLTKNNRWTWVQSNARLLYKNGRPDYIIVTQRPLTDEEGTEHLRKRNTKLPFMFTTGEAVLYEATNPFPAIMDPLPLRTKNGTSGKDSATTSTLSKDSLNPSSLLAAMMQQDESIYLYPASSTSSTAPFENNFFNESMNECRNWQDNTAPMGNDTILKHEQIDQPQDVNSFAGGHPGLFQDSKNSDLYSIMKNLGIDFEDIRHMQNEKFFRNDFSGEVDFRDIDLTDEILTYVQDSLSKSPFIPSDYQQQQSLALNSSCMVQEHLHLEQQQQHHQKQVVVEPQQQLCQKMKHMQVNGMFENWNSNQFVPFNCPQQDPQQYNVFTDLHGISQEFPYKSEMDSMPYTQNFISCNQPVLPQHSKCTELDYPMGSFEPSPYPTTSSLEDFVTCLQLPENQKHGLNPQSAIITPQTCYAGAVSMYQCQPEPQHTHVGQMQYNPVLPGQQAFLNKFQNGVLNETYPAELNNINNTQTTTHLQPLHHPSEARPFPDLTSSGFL
MITF act: increases MITF-driven TRPM1 promoter luciferase signal | actives 0.75% (n = 300,000) | activation, % at 12.5 µM | AID 588334 | SK-MEL-5 TRPM1-promoter luciferase, 24 h; % of positive control, neutral wells = 0;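 active means mean activation of at least 80% with every replicate also reaching 80%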
esBAF inh: SWI/SNF esBAF complex inhibition | mouse ES cells, Bmi1-luciferase knock-in reporter, 24 h; 100% = twice the neutral-well signal | reporter increase, % at 12.5 µM | AID 602393 | actives 2% (n = 350,000); in the data active means activation above about 40%;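 further: a rise in the Bmi1 reporter signal indicates esBAF inhibition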
FXN GAA850 act: activators of GAA850 frataxin (FXN) promoter | HEK293 lucGAA850 FXN promoter luciferase reporter, 24 h; percent of 10 µM SAHA response | activation, % at 6 µM | actives 0.56% (n = 360,000) | AID 540364;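 active means activation above the average of all compounds screened plus 3 SD, cutoff fixed separately per campaign, cut at about 7.5% in these data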
AHR act cf: human AHR activation, confirmation | shares compounds with AHR activator | human cells, AHR-responsive luciferase reporter, luminescence | AID 2845 | actives 87% (n = 2,300) | activation, % at 9 µM; in the data active means activation above about 49%;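 further: HepG2 hepatoma cells carrying a DRE-driven firefly luciferase reporter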
PXR counter: activates human PXR in AHR activator counter-screen; shares compounds with AHR activator; cell-based PXR reporter, luciferase luminescence; activation, % at 11.6 µM; actives 88% (n = 2,300); in the data active means activation above about 11%;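 further: human hepatoma DPX-2 cells expressing full-length human PXR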
Hits are given with their value; . = inactive; ? = inconclusive; / = not tested or not shown.

SMILES	Wnt bcat act	AHR activator	MITF act	esBAF inh	FXN GAA850 act	AHR act cf	PXR counter
CCCN1[C@@H]2Cn3c(ccc(C4=CCCC4)c3=O)[C@H]1[C@@H](C(=O)NCCOC)[C@@H]2CO	/	/	/	.	/	/	/
COc1ccccc1CNC(=O)CSc1ccc(C(=O)Nc2ccccc2OC)cc1[N+](=O)[O-]	.	90	.	/	.	85	105
COc1ccc(CCNC(=O)c2ccc3nc[nH]c3c2)cc1	.	.	.	/	.	/	/
COc1ccc(-c2noc(-c3csc([C@@H]4C[C@H](O)[C@@H](CO)O4)n3)n2)cc1OC	.	/	/	.	.	/	/
O=C(c1cc2ccccc2oc1=O)N1CCN(c2ccccn2)CC1	.	.	.	.	.	/	/
O=C(C[C@@H]1C[C@@H]2c3cc(NC(=O)CC4CC4)ccc3O[C@@H]2[C@H](CO)O1)NCc1ccc(Cl)cc1	/	/	/	.	/	/	/
COc1cccc(NC(=O)Nc2cccc(C)n2)c1	.	.	.	?	.	/	/
CCOC(=O)c1cc2ccc3ccccc3c2oc1=O	.	.	/	.	.	/	/
CN(C)c1cc(-c2ccc(Br)cc2)oc(=O)c1Cl	.	85	/	/	.	70	22
C[C@@H]1CN([C@H](C)CO)S(=O)(=O)c2ccc(-c3cncnc3)cc2O[C@@H]1CN(C)C(=O)C1CCCCC1	/	/	/	.	/	/	/
CNc1sc(C(=O)c2cccs2)c(N)c1-c1nc2ccccc2s1	/	89.2	98.1	/	.	119.5	81.7
COc1ccc(Cl)cc1NC(=O)c1cnc2n(c1=O)CCS2	.	.	.	.	.	/	/
O=C(/C=C/Nc1ccc(F)cc1F)c1ccc(Br)cc1	.	90	/	.	.	90	12
O=C(Nc1cccc2ccccc12)c1cc2c(cc1Br)OCO2	.	82	.	.	.	95	120
CCOc1ccc(S(=O)(=O)Nc2cccc(-c3ccc(N4CCCCCC4)nn3)c2)cc1	.	.	.	.	.	/	/
CCC(C)Sc1nc2c([nH]c3ccccc32)c(=O)n1C (stereo unspecified)	.	87	.	.	.	88	52
O=c1oc(-c2ccccc2)nc2sc3c(c12)CCC3	.	.	.	/	.	/	/
COc1ccc2nc(N3CCCC3)c(C#N)cc2c1	?	.	.	.	.	/	/
Cc1ccc2c(c1)CCCN2C(=O)Nc1ccc2c(c1)OCO2	.	106	/	?	.	96	83
COc1cccc(NC(=O)Nc2cc(NC(=O)Nc3cccc(OC)c3)c(C)nc2C)c1	.	91	.	/	.	50	15
CN(C)Cc1cn(CC[C@H]2CC[C@@H](NS(=O)(=O)c3ccc(-c4ccccc4)cc3)[C@H](CO)O2)nn1	/	/	/	.	/	/	/
O=C(c1ccc(Br)cc1)c1cn[nH]c1-c1ccccc1O	.	.	.	.	.	/	/
Cc1ccc(/C=N\Nc2nc3ccc(Cl)cc3[nH]2)o1	68	165	.	/	.	117	22
c1ccc(CCNc2ncnc3scc(C4COc5ccccc5O4)c23)cc1 (stereo unspecified)	.	98.5	/	.	.	100.5	23.0
CCc1ccc(/C=N/NC(=O)c2c[nH]c3ccccc23)s1	?	85	89	.	.	.	42
SMILES	Wnt bcat act	AHR activator	MITF act	esBAF inh	FXN GAA850 act	AHR act cf	PXR counter
COc1ccc2nc(NC(=O)c3ccccc3O)sc2c1	38	130	88	.	.	.	33
COc1ccccc1NC(=O)N1CCC(c2nc3cc(C)c(C)cc3[nH]2)CC1	.	133	/	.	.	.	56
COc1cc(-c2ccc3sc(-c4ccsc4)c(C#CCO)c3c2)cc(OC)c1OC	.	80.0	.	.	.	60.5	12.6
CCCc1nc(NCc2ccncc2)c2nnn(Cc3ccccc3F)c2n1	/	80.8	.	/	.	60.8	115.5
CCCNC(=O)c1ccc(COc2ccc(CCC)cc2OC)o1	.	80.0	.	.	.	79.6	40.8
C[C@@H]1CN([C@H](C)CO)C(=O)c2cc(N(C)C)ccc2O[C@@H](C)CCCCO[C@@H]1CN(C)C(=O)Nc1ccc(F)cc1	/	/	/	.	/	/	/
COc1ccc(/C=N/Nc2nncn2N)cc1Br	.	88	/	.	.	.	12
O=C(CSc1nnnn1Cc1ccccc1)Nc1ccc2c(c1)OCO2	.	102.5	/	.	.	84.7	94.4
C[C@@H]1CN([C@@H](C)CO)C(=O)c2cc(NC(=O)CCC(F)(F)F)ccc2O[C@@H](C)CCCCO[C@H]1CN(C)C(=O)CCCN(C)C	/	/	/	.	/	/	/
CO[C@@H]1CN(C)C(=O)c2ccc(NC(=O)C3CCC3)cc2OC[C@H](C)N(Cc2ccc(F)cc2)C[C@@H]1C	/	/	/	.	/	/	/
CN(C)CC(=O)N[C@@H]1CC[C@@H](CC(=O)NCCN2CCCCC2)O[C@H]1CO	/	/	/	.	/	/	/
CCOc1cccc(C(=O)Nc2ccc3[nH]ncc3c2)c1	.	93	/	.	.	.	23
O=C(Nc1ccc2c(c1)OCO2)N[C@H]1CC[C@H](CCNC(=O)C2CCOCC2)O[C@@H]1CO	/	/	/	.	/	/	/
COc1ccc(-c2c(C)nc3c(-c4ccccn4)cnn3c2N)cc1	.	/	/	.	.	/	/
COc1ccc(C(=O)N2CCCC(c3ccccc3)C2)cc1 (stereo unspecified)	/	.	.	.	.	/	/
C[C@H](CO)N1C[C@H](C)[C@@H](CN(C)C(=O)c2ccc3c(c2)OCO3)Oc2ncc(C#CCN(C)C)cc2C1=O	/	/	/	.	/	/	/
CCCCc1nc2cc(C(=O)NCc3ccccn3)ccc2o1	.	.	.	.	.	/	/
C[C@H](CO)N1C[C@H](C)[C@H](CN(C)S(=O)(=O)c2ccc(Cl)cc2)Oc2c(NS(=O)(=O)c3ccc(F)cc3)cccc2C1=O	/	/	/	.	/	/	/
Cc1cc(C)nc(N/N=C/c2cccc3ccccc23)n1	.	89	.	/	.	.	34
O=C(N/N=C/c1c[nH]c2ccccc12)C1COc2ccccc2O1 (stereo unspecified)	.	92	.	/	.	72	/
COc1cc2nc(N3CCN(c4cc(C)ccc4C)CC3)nc(N)c2cc1OC	.	.	.	.	.	/	/
CCCCCC(=O)Nc1nc(C)c(-c2csc(Nc3cc(OC)ccc3OC)n2)s1	.	84.3	.	.	.	82.0	72.6
Cc1c(=O)n(OCc2ccccc2F)c2ccccc2[n+]1[O-]	.	94.1	.	.	.	139.4	26.1
CCCNC(=O)N[C@H]1CC[C@H](CCNS(=O)(=O)c2cccc(F)c2)O[C@H]1CO	/	/	/	.	/	/	/
COc1cccc(NC(=O)c2oc3ccccc3c2NC(=O)C2CC2)c1	.	.	.	.	.	/	/
